This is a sample that favours compounds with a hit; in the whole collection about 2.7% have one here.
GLP1R cytotox: cytotoxicity counter-screen for GLP-1 receptor inverse agonists | 0.13% of 410,000 active | HEK293 cAMP-luciferase reporter cells, luminescence, 24 h | Potency, µM (highest dose often 38.3 µM), for the others: at the top dose activity change, negative = inhibition, most hits filed as inhibitors;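 also: loss of luciferase light is scored as toxicity; % is scaled to controls: 0 for no effect and ±100 for the full control effect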
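1536-well qHTS counterscreen of the MLSMR; 200 cells/uL, 12 h pre-incubation, 23 nL cpd, 24 h at 37 deg C 5% CO2, luciferase detection reagent, 12 min RT, luminescence. Inhibition = undesired.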
Integrin act MD: activators of alpha7 integrin expression for muscular dystrophy; Potency, µM (doses to about 38.3 µM), inactives show at the highest dose activation, hits mostly activators; AID 624291; 0.064% of 350,000 active; alpha7betagal myoblasts, beta-gal FDG fluorescence, 48 h;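 also: 100% = response of the positive control SU9516; nearly all actives have a fitted effect of over 60% in size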
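Alpha7betagal+/- myoblasts (passage 13) were plated 16-24 hr, then exposed to compounds (1:260 dilution of DMSO stock) for 48 hours at 37C. After MPER lysis, β-galactosidase reporter activity was read as FDG fluorescence (ex 480/em 540) after 30 minutes.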
BRCA1 expr act: increases BRCA1 expression; Potency, µM (titrated, usually from 46.1 µM), inactives show top-dose activation, actives largely listed as activators; MCF7-BRCA1-FFLuc reporter, luminescence, 48 h; response scale: scaled: vehicle 0%, 10 µM genistein 100%; 1.1% of 380,000 active; AID 624202; also: nearly all actives have a fitted effect of over 80% in size
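Quantitative HTS in MCF7 cells stably reporting BRCA1 expression via firefly luciferase. Compound treatment lasts 48 h at 37 °C in phenol-red free MEM. Activation is expressed relative to genistein at 10 microM and DMSO.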
GLP1R ag: GLP-1 receptor (human) agonism; P43220; HEK293 GLP-1R CRE-luciferase, luminescence, 4-6 h; cells express a hypersensitive GLP-1R form; Potency, µM (series often up to 45.6 µM), inactives show at the highest dose activation, actives largely listed as activators; 0.007% of 380,000 active; also: % of control where 0% means no effect
Target sequence (P43220 whole entry, looked up): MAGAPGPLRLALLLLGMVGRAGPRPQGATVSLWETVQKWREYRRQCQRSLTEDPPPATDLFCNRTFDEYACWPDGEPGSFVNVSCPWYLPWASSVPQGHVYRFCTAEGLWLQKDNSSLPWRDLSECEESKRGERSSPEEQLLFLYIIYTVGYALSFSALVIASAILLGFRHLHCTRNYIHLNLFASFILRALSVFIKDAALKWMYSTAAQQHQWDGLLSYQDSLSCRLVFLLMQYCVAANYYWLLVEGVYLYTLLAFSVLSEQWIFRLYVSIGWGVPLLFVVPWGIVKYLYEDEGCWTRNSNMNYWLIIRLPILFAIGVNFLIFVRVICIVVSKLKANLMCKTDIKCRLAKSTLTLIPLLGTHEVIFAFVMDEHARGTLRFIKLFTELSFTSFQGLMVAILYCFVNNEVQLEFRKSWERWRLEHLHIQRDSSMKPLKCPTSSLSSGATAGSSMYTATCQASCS
GLP-1R inv ag: acts as inverse agonist at human GLP-1 receptor; HEK293 GLP-1R CRE-luciferase, luminescence, 24 h; GLP-1R form is constitutively active; Potency, µM (series often up to 38.3 µM), for inactives: at the highest dose activity change, negative = inhibition, most hits filed as inhibitors; 1.6% of 410,000 active; AID 624417; P43220; also: % is scaled to controls: 0 for no effect and ±100 for the full control effect; nearly all actives have a fitted effect of over 55% in size
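Stable HEK293 clone (constitutively active GLP-1R + cAMP-response luciferase); 200 cells/uL plated, 12 h pre-culture, compound 24 hr, 37 deg C/5% CO2; detection reagent 12 min RT; luminescence.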
Numbers without * were called inactive; i = inactive; ? = inconclusive; · = no result given; [ ] = dose if it differs, or a comment. Calls follow the shape of the dose curve; as a rule, active = well fitted curve in the direction sought with a large enough effect; inconclusive = small, poorly fitted or top-dose-only effect, or another doubt; inactive = no such curve, though single readings can be large; an effect the other way counts as inactive or inconclusive. Potency is read from the fitted curve at half-maximal effect.

SMILES	GLP1R cytotox	Integrin act MD	BRCA1 expr act	GLP1R ag	GLP-1R inv ag
Nc1c(C(=O)Nc2ccc(OC(F)(F)F)cc2)sc2nc3c(cc12)N1CCC3CC1	2%	·	·	·	?
COc1ccc(C=CC(=O)c2c(OC)cc(OC)c(OC)c2O)cc1	?	-25%	-9%	-9%	?
CCOC(=O)C(O)(c1ccc(NC(=O)c2ccc(Cl)c(Cl)c2)cc1)C(F)(F)F (centres undefined)	-19%	-20%	-9%	1%	5µM*
O=C(Nc1ccc(OC(F)(F)F)cc1)C1CCN(S(=O)(=O)c2cccs2)CC1	-26%	·	·	·	5µM*
C[C@@H]1O[C@@H](O[C@H]2C[C@@H](O)[C@]3(CO)[C@@H]4C(CC[C@]3(O)C2)[C@@]2(O)CC[C@H](C3COC(=O)C3)[C@@]2(C)C[C@H]4O)[C@H](O)[C@H](O)[C@H]1O (some centres undefined)	?	·	-61%	-10%	1µM*
CCc1ccccc1N1C(=O)N(Cc2ccccc2C)c2ccccc2S1(=O)=O	-6%	·	-5%	-2%	?
CCOC(=O)c1cccc(NC(=O)c2cnc(N3CCCCC3)c3ccccc23)c1	1%	·	·	·	?
CC(C)[C@@]1(NC(=O)[C@H]2C[C@H]3c4cccc5[nH]cc(c45)C[C@@H]3N(C)C2)O[C@]2(O)[C@H]3CCCN3C(=O)CN2C1=O (tested in a mixture with another compound)	·	·	·	4%	·
C=CCn1cccc(/C=C/C(=O)c2ccc(C(C)(C)C)cc2)c1=S	?	-57%	-69%	-21%	13µM*
CN(C)c1ccc(C2CC(c3c(O)n(C4CCCCC4)c(=O)[nH]c3=O)=Nc3ccccc3S2)cc1 (centres undefined)	3%	·	·	·	?
O=c1c2ccccc2nc(N2CCCC2)n1-c1ccccc1	-9%	-14%	3%	15%	3.2µM*
Cc1ccccc1-n1c(/C=C/c2c(C)[nH]c3ccccc23)nc2ccccc2c1=O	-11%	·	·	·	4µM*
CN(C)CCCN(C(=O)CCc1ccccc1)c1nc2ccc(Br)cc2s1	?	-74%	-105%	10%	6.3µM*
COC(=O)C1=C(c2ccc(F)cc2OCc2ccccc2)C[C@@H]2CC[C@H]1N2C(=O)NCc1ccccc1Br	1%	2%	0%	1%	-5%
O=c1c2ccccc2nc(-c2ccccc2)n1-c1ccccc1	2%	12%	2%	14%	5µM*
C[C@H]1[C@@H](OS(=O)(=O)O)C[C@@H]2C[C@H]([C@@H](O)c3cc(=O)[nH]c(=O)[nH]3)NC3=NC[C@H]1N32	·	·	-74%	-10%	2.5µM*
CC1Oc2cc3c(-c4c(O)cc(O)c5c(O)c6c(cc45)OC(C)C(C)C6=O)c(O)cc(O)c3c(O)c2C(=O)C1C (centres undefined)	?	-49%	-76%	0%	13µM*
Cc1ccc2sc(N(CCCN(C)C)C(=O)CCS(=O)(=O)c3ccccc3)nc2c1C	?	-34%	-65%	-3%	?
O=C1CC(c2cccnc2)=NN1c1ccccc1	-6%	15%	0%	6%	8%
CCn1cc2nc(SCc3cccc(C(F)(F)F)c3)n(Cc3ccc(OC)cc3)c(=O)c2n1	-6%	·	-32%	·	?
COc1ccc(C[C@H](C)NC[C@@H](O)c2ccc(O)c(NC=O)c2)cc1	-1%	·	-12%	?	41%
Cc1cc2ccccc2n1-c1ccc(C(=O)N2CCC(C(=O)NCc3ccc(Cl)cc3)CC2)s1	-10%	·	·	·	?
CC(C)(C#CCN1CCCCC1)OCCOC(c1ccccc1)c1ccccc1	?	11%	-41%	3%	5.6µM*
O=C(NCCc1ccc(F)cc1)C(=O)NCC(c1cccs1)S(=O)(=O)c1ccc(Cl)cc1 (centres undefined)	-4%	·	·	·	?
Cc1cccc(Nc2nc(N)c([N+](=O)[O-])c(NCc3ccccc3)n2)c1	?	-10%	-66%	?	?
SMILES	GLP1R cytotox	Integrin act MD	BRCA1 expr act	GLP1R ag	GLP-1R inv ag
COc1cccc(CN2CCc3nc(N4CCN(c5ncccn5)CC4)ncc3C2)c1	-6%	·	·	·	?
COc1ccc(CCNC(=O)COC(=O)Cc2ccccc2)cc1	-3%	15%	3%	3%	1%
Cc1ccccc1-n1c(C)nc2ccccc2c1=O	1%	-25%	4%	17%	-4%
Cc1ccc2nc(-c3ccccc3)cc(C(=O)N3CCN(c4ccccc4O)CC3)c2c1	?	-16%	-63%	-7%	10µM*
Cc1ccc(-n2c(SCC(=O)Nc3cccc(S(N)(=O)=O)c3)nc3ccccc32)cc1	?	-36%	-96%	-3%	-8%
CCCOc1ccccc1NP(=O)(Oc1ccccc1)Oc1ccccc1	11%	0%	-2%	-7%	?
COC(=O)C1=C(c2ccc(OCc3ccccc3)cc2)C[C@@H]2CC[C@H]1N2C(=O)NCc1ccc(C(C)(C)C)cc1	-3%	-39%	-38%	-1%	4.5µM*
COc1ccc2c(c1)CC/C(=C/c1ccccn1)C2=O	?	0%	13µM*	-1%	-14%
Cc1nn(Cc2ccccc2)c(C)c1C(=O)OCC(=O)NCc1ccco1	-11%	-11%	3%	0%	1%
CC(=O)c1cn(Cc2ccc(F)cc2)c2ccccc12	-1%	-9%	-36%	1%	?
Cc1ccc(C(C#N)=Cc2ccc3c(c2)OCO3)cc1	-12%	-45%	?	0%	10µM*
O=c1c2ccccc2nc(-c2ccccc2)n1-c1cccc(O)c1	-12%	11%	-12%	-1%	1µM*
Cc1ccccc1-n1c(/C=C/c2ccc(N(C)C)cc2)nc2ccccc2c1=O	i	·	-30%	·	8.9µM*
O=C(Nc1ccc(Cl)c(Cl)c1)c1cccc(S(=O)(=O)NCc2cccnc2)c1	?	13%	-85%	3%	11µM*
COc1ccccc1OC(=O)Oc1ccccc1OC	-2%	-38%	-1%	17%	?
C=CC[C@H](CC(=O)N(CCO)Cc1ccccc1)C(=O)N[C@H](COC(=O)[C@@H](CC=C)Cc1ccc(F)cc1)Cc1ccccc1	-14%	0%	-79%	0%	2%
COC(=O)C1=C(c2cccc(OCc3ccccc3)c2)C[C@@H]2CC[C@H]1N2C(=O)NCc1cccc(C(F)(F)F)c1	-4%	-22%	-32%	-5%	11µM*
CCCCc1nc2ccccc2c(=O)n1-c1ccc(O)cc1	-8%	-9%	-20%	27%	2.2µM*
CCN1CCN(c2ncc(C(=O)Nc3cc(Cl)ccc3OC)c3ccccc23)CC1	?	-54%	-91%	2%	1.8µM*
Cn1nc(-c2ccccc2)nc2c(=O)n(C)c(=O)nc1-2	·	·	-78%	·	·
CC[C@@]1(C(=O)OC)N[C@H](CN(C)C(=O)Nc2ccc(OC)cc2)[C@@H]2C(=O)N(Cc3ccccc3)C(=O)[C@@H]21	-12%	0%	10µM*	0%	11%
CCN(c1ccccc1)S(=O)(=O)c1cccc(C(=O)NCc2cccnc2)c1	-26%	6%	-4%	4%	?
O=c1c2ccccc2nc(-c2ccccc2)n1-c1ccncc1	13%	11%	-1%[1.84 µM]	12%	0%
CN(C)c1nc(OCCNC(=O)COc2ccc(Cl)cc2Cl)nc(N2CCCCC2)n1	-12%	-15%	-55%	-6%	3%
O=P(Nc1ccccc1)(Oc1ccccc1)Oc1ccccc1	-15%	1%	-1%	8%	?
CN1C(=O)c2ccccc2Sc2ccc(NC(=O)N3CCN(c4ccccc4)CC3)cc21	-20%	·	·	·	?

From PubChem BioAssay
